The text below walks through data of PubChem BioAssay.

The source made the active and inactive calls. Unless noted, no rule for the calls is given here.

Test [1] is described as follows: resazurin metabolic signal in HepG2 cells – cell-based, resazurin fluorescence, 24 h, PK04 Diversity Set, profiling panel (AID 1172). Also: test concentration not given here. Particulars: HepG2 viability, higher = more signal.
A short description of test [2]: budding yeast growth changes without added modifier – OD600, strain BY4716, 24 h, basal condition, primary screen (AID 1173). The conditions noted are these: S. cerevisiae BY4716 growth, OD600, 24 h; higher = more signal, called active from +8 up or from −8 down.
Test [3] in a line: viability profiling in MM1S myeloma cells – cell-based, resazurin fluorescence, basal, 24 h, PK04 Diversity Set, profiling panel (AID 1174). Also: test concentration not given here. The conditions noted are these: higher = more signal, called active from +8 up or from −8 down.
For test [4], the target named is Dihydroorotate dehydrogenase (quinone), mitochondrial (Plasmodium falciparum (isolate 3D7)) (UniProt Q08210). Description: inhibition of P. falciparum DHODH – biochemical, C-terminal His tag, absorbance 600 nm, primary screen (AID 1175).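 Also: recombinant parasite enzyme with a five histidine tag at its C terminus; test concentration not given here.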 The conditions noted are these: PfDHODH enzyme, DCIP absorbance 600 nm; higher = more signal, called active from +8 up or from −8 down.

Test [5] is described as follows: inhibition of PAO1 biofilm formation – strain PAO1, LB-PBS medium, absorbance 600 nm, primary screen (AID 1176). Also: test concentration not given here. The conditions noted are these: P. aeruginosa PAO1 growth/biofilm, A600, 12 h; higher = more signal.
Test [6] is described as follows: growth modulation of vineyard yeast isolate – strain RM11-1a, OD600, basal, 24 h, primary screen (AID 1177).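 Also: cultures grown under basal conditions with no added stressor; test concentration not given here.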 The conditions noted are these: S. cerevisiae RM11-1a growth, OD600, 24 h; higher = more signal, called active from +8 up or from −8 down.
Test [7] in a line: growth of efflux-deficient E. coli DRC39 – strain DRC39, OD650, 24 h, E. coli filamentation inducers, primary screen (AID 1178).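 Also: growth measured as culture turbidity by optical density at 650 nm; test concentration not given here.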 Particulars: E. coli DRC39 acrAB, higher = more signal, called active from +8 up or from −8 down.
Test [8] is described as follows: growth of efflux-deficient E. coli DRC39 – strain DRC39, OD650, 48 h, E. coli filamentation inducers, primary screen (AID 1179).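 Also: screen aims at cell division blockers that make cells filament.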 Particulars: E. coli DRC39 delta-acrAB growth, higher = more signal, called active from +8 up or from −8 down.
Test [9] can be described thus: viability profiling in RPMI8226 myeloma cells – cell-based, resazurin fluorescence, basal, 24 h, PK04 Diversity Set, profiling panel (AID 1180).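 Also: RPMI8826 multiple myeloma cell line at 5000 cells per well; test concentration not given here.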 Particulars: higher = more signal.
In test [10] the target is E3 ubiquitin-protein ligase XIAP (Homo sapiens) (UniProt P98170). Description: small molecules binding XIAP protein – biophysical, small-molecule microarray, fluorescence 635 nm, primary screen (AID 1181).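 Also: score merges 667 nm emission and signal to noise over triplicate slides.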 Particulars: higher = more signal.
Chain of E3 ubiquitin-protein ligase XIAP (Homo sapiens) (P98170 whole entry, looked up): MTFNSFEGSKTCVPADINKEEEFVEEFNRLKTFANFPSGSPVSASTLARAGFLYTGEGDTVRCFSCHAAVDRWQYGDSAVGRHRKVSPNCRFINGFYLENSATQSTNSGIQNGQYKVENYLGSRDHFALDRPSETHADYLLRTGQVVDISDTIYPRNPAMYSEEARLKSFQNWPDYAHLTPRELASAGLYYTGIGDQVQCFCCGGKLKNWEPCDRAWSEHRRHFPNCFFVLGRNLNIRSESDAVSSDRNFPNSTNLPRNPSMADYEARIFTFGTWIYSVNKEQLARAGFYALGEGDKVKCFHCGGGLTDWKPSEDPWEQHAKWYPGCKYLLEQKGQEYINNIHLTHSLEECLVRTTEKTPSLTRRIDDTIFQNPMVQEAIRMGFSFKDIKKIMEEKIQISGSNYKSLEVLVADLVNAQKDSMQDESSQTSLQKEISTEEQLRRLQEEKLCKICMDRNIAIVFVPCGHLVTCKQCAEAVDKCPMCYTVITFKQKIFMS

Chain of Dihydroorotate dehydrogenase (quinone), mitochondrial (Plasmodium falciparum (isolate 3D7)) (Q08210 whole entry, looked up): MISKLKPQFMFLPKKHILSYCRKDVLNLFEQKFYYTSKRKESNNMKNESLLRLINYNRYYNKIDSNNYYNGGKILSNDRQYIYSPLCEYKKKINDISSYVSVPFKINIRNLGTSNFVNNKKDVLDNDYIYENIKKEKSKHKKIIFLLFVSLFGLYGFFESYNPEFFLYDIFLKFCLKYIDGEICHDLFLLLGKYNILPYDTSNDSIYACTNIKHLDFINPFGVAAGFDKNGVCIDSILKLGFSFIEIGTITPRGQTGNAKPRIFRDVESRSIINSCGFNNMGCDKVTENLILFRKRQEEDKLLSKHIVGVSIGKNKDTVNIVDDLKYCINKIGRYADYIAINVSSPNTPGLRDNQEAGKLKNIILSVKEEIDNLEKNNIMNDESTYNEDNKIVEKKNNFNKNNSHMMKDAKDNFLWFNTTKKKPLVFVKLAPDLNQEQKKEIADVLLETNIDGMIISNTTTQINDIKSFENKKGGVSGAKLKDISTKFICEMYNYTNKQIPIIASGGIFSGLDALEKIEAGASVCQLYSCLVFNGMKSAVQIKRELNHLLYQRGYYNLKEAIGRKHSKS

`COc1ccc(CCNC(=O)[C@@H]2c3ccccc3C(=O)N(Cc3cc(C(F)(F)F)cc(C(F)(F)F)c3)[C@H]2c2ccc(CO)cc2)cc1`: the z-score in test [1] is 0.317; in test [2] it was -0.662 (inactive); in test [3] it was -0.295 (inactive); in [5], 0.279 (inactive); in test [6], 0.864 (inactive); in [7] it was 0.619 (inactive). For the same compound, the z-score was 0.591 (inactive) in [8] and 0.451 in test [9]. Also, the results for the composite z-score in [4] and in test [10] were -0.928 (inactive) and -0.213, respectively.
For the compound `COCCOC(=O)N1C(=O)[C@@]2(c3cc(C#CCCO)ccc31)[C@H](C(=O)Nc1nc3ccccc3s1)[C@H]1C(=O)O[C@H](c3ccccc3)[C@H](c3ccccc3)N1[C@@H]2c1ccccc1OCCO`, the z-score in test [1] is 0.316; in test [2], 2.04 (inactive); in test [3] it was -0.459 (inactive); in test [5], 1.7 (inactive); in [6], 1.91 (inactive); in test [7], -0.0306 (inactive). Further, the z-score in [8] is -0.339 (inactive); in [9] it was -1.28. The composite z-score was 1.1 (inactive) in test [4] and -0.115 in test [10].
For `Cc1ccc(S[C@]2(C(=O)O)CC(=O)N(Cc3cc(C(F)(F)F)cc(C(F)(F)F)c3)[C@@H]2c2ccc(CO)cc2)cc1`, the z-score in test [1] is -0.403; in test [2], -0.54 (inactive); in [3], -0.543 (inactive); in test [5], 0.761 (inactive); in test [6], 0.988 (inactive); in test [7] it was -0.296 (inactive). Moreover, the z-score in test [8] was -0.526 (inactive); in test [9], -0.278. The composite z-score in test [4] was -0.254 (inactive); in test [10], -0.053.
As to `CN(C)CCCNC(=O)[C@@H]1c2ccccc2C(=O)N(Cc2ccccc2Cl)[C@H]1c1ccc(CO)cc1`, the z-score in [1] was 0.248; in test [2] it was -0.433 (inactive); in test [3], 0.608 (inactive); in [5] it was 0.0561 (inactive); in test [6], -0.39 (inactive); in test [7], 0.206 (inactive). For the same compound, the z-score in [8] was -0.2 (inactive); in test [9], 0.179. In addition, the results for the composite z-score in test [4] and in test [10] were 0.411 (inactive) and -0.02, respectively.
`C[C@@H]1ON(c2ccc(C(=O)OC(C)(C)C)cc2)[C@H](c2ccc(O)cc2)[C@H]1C(=O)N1C(=O)OC[C@H]1Cc1ccccc1`: the z-score was -1.61 in test [1]; 0.479 (inactive) in test [2]; -1.04 (inactive) in [3]; 0.212 (inactive) in [5]; 0.351 (inactive) in test [6]; -0.682 (inactive) in test [7]. Further, the z-score in [8] is -0.118 (inactive); in [9], -0.687. The composite z-score in [4] was 0.771 (inactive); in test [10] it was -0.13.
On to `CCOC(=O)C[C@H]1[C@H](OC(=O)c2ccc(C(=O)c3ccccc3)cc2)[C@@H](NC(=O)Cc2ccc(OC)cc2)c2cc(OCCCO)ccc2N1C(=O)c1ccccc1`, for which the z-score in [1] was 0.0566; in test [2], 0.29 (inactive); in test [3], -0.292 (inactive); in [5], 0.325 (inactive); in test [6], -0.193 (inactive); in [7], -0.307 (inactive). Besides, the z-score in [8] is -0.215 (inactive); in [9] it was -0.268. Besides, the results for the composite z-score in test [4] and in [10] were -0.517 (inactive) and 0.169, respectively.
On to `C=CCNC(=O)[C@H]1[C@@H]2C(=O)O[C@@H](c3ccccc3)[C@@H](c3ccccc3)N2[C@@H](c2ccc(O)cc2)[C@]12C(=O)Nc1ccc(C#CC3(O)CCCCCC3)cc12`, for which the z-score was 0.435 in test [1]; -0.989 (inactive) in test [2]; -0.514 (inactive) in test [3]; 1.45 (inactive) in test [5]; -0.596 (inactive) in [6]; 0.186 (inactive) in [7]. Further, the values for the z-score in test [8] and in test [9] were -0.11 (inactive) and -0.458, respectively. The values for the composite z-score in test [4] and in test [10] were 0.19 (inactive) and -0.0622, respectively.
On to `COCCOC(=O)N1C(=O)[C@@]2(c3cc(C#CC4=CCCCC4)ccc31)[C@H](c1ccccc1OCCO)N1[C@H](c3ccccc3)[C@H](c3ccccc3)OC(=O)[C@H]1[C@@H]2C(=O)Nc1nc2ccccc2s1`, for which the z-score is 0.322 in test [1]; 0.357 (inactive) in [2]; -0.774 (inactive) in [3]; 1.63 (inactive) in test [5]; 1.12 (inactive) in [6]; -0.736 (inactive) in test [7]. Also, the z-score in [8] is -0.3 (inactive); in test [9] it was -0.765. In addition, the figures for the composite z-score in test [4] and in [10] were -0.291 (inactive) and 0.0304, respectively.
Turning to `COc1ccc([Si](C)(C)[C@@H]2[C@@H](CC(=O)N(CCO)Cc3ccccc3)O[C@]3(C(=O)N(Cc4cccc(N5C(=O)c6cccc7cccc5c67)c4)c4ccccc43)[C@H]2C)cc1`, the z-score is -0.47 in test [1]; -0.304 (inactive) in [2]; -1.6 (inactive) in test [3]; 1.25 (inactive) in test [5]; 0.323 (inactive) in test [6]; 1.75 (inactive) in test [7]. Besides, the z-score was 1.51 (inactive) in test [8] and -1.27 in [9]. Also, the composite z-score was -1.29 (inactive) in [4] and -0.124 in test [10].
Regarding `CCCCO[C@H]1C[C@H]2C(I)=C[C@@H]1C(=O)[C@]21CO1`, the z-score in [1] is -0.0876; in [2] it was -8.45 (active); in test [3], -0.67 (inactive); in test [5] it was 0.0481 (inactive); in test [6], -1.31 (inactive); in [7], -0.814 (inactive). Besides, the z-score is -1.05 (inactive) in [8] and -0.0824 in test [9]. For the same compound, the composite z-score in test [4] was -0.0864 (inactive); in [10] it was -0.255.
On to `C[C@]1(C(=O)NC2CC2)c2ccccc2C(=O)N(Cc2ccccc2)[C@H]1c1ccc(CO)cc1`, for which the z-score in [1] was -0.0738; in test [2], -0.886 (inactive); in [3], 1.62 (inactive); in [5] it was 0.553 (inactive); in test [6], -1.02 (inactive); in [7], 0.809 (inactive). In addition, the z-score in test [8] is 0.653 (inactive); in [9], 1.08. Also, the composite z-score in [4] is -0.806 (inactive); in test [10], -0.234.
On to `CC1=C([C@H](O)CCc2ccccc2)[C@H](CO)[C@@H]2C(=O)N(C)C(=O)[C@@H]2C1`, for which the z-score is -0.0457 in test [1]; -2.32 (inactive) in [2]; -0.382 (inactive) in test [3]; 0.176 (inactive) in [5]; 0.291 (inactive) in [6]; 0.15 (inactive) in test [7]. The z-score was 0.181 (inactive) in test [8] and 0.149 in [9]. The composite z-score in test [4] is -1.2 (inactive); in test [10], -0.152.
As for `COC(=O)[C@@]1(Cc2ccc(OC)cc2)[C@H]2c3cc(C(=O)N4CCCC4)n(Cc4cccc5ccccc45)c3C[C@H]2CN1C(=O)c1ccccc1`, the z-score was -0.18 in test [1]; 1.07 (inactive) in [2]; -0.619 (inactive) in test [3]; -0.362 (inactive) in [5]; 1.08 (inactive) in test [6]; 0.24 (inactive) in test [7]. Moreover, the figures for the z-score in test [8] and in [9] were 0.277 (inactive) and 0.0686, respectively. Further, the results for the composite z-score in [4] and in [10] were 0.237 (inactive) and 0.5, respectively.
